# Test results as given in the supplement of paper PMC8728848.
# The entries come from a sample that favours the strongest signals as a whole.
# Tests used:
# Assay in all cases: glycan array binding signal (z-score within array); higher = stronger binding
# Details in all cases: glycan notation: IUPAC condensed, linker removed
# [1] = biological target: Fuc(a1-2)Gal(b1-3)GalNAc(a1-3)[Fuc(a1-2)]Gal(b1-4)GlcNAc
# Method in brief: (§1)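 The Consortium for Functional Glycomics database supplied 3228 glycan arrays, of which those lacking an available protein sequence were dropped. The binding signal, a within-array Z-score, was averaged across arrays of the same protein sequence and across linkers. Negative scores can be read as non-binding.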
# [2] = biological target: Fuc(a1-2)Gal(b1-3)GalNAc(b1-3)Gal(a1-4)Gal(b1-4)Glc
# Method in brief: as §1
# [3] = biological target: Fuc(a1-2)Gal(b1-3)GlcNAc(b1-3)[Neu5Ac(a2-6)Gal(b1-4)GlcNAc(b1-6)]Gal(b1-4)Glc
# Method in brief: as §1
# [4] = biological target: Fuc(a1-2)Gal(b1-4)GlcNAc(b1-3)Gal(b1-4)GlcNAc(b1-2)Man(a1-3)[Fuc(a1-2)Gal(b1-4)GlcNAc(b1-3)Gal(b1-4)GlcNAc(b1-2)Man(a1-6)]Man(b1-4)GlcNAc(b1-4)GlcNAc
# Method in brief: as §1
# [5] = biological target: Fuc(a1-2)Gal(b1-4)GlcNAc(b1-6)GalNAc
# Method in brief: as §1
# [6] = biological target: Fuc(a1-2)[Gal(a1-3)]Gal(b1-4)GlcNAc(b1-3)GalNAc
# Method in brief: as §1
# [7] = biological target: Fuc(a1-2)[Gal(a1-3)]Gal(b1-4)GlcNAc(b1-3)[Fuc(a1-2)[Gal(a1-3)]Gal(b1-4)GlcNAc(b1-6)]GalNAc
# Method in brief: as §1
# [8] = biological target: Fuc(a1-2)[GalNAc(a1-3)]Gal(b1-3)GlcNAc(b1-2)Man(a1-3)[Fuc(a1-2)[GalNAc(a1-3)]Gal(b1-3)GlcNAc(b1-2)Man(a1-6)]Man(b1-4)GlcNAc(b1-4)[Fuc(a1-6)]GlcNAc
# Method in brief: as §1
# [9] = biological target: Fuc(a1-2)[GalNAc(a1-3)]Gal(b1-4)GlcNAc(b1-3)GalNAc
# Method in brief: as §1
# [10] = biological target: Fuc(a1-2)[GalNAc(a1-3)]Gal(b1-4)[Fuc(a1-3)]GlcNAc
# Method in brief: as §1
# [11] = biological target: Fuc(a1-3)[Gal(b1-4)]GlcNAc(b1-2)Man(a1-3)[Fuc(a1-3)[Gal(b1-4)]GlcNAc(b1-2)Man(a1-6)]Man(b1-4)GlcNAc(b1-4)[Fuc(a1-6)]GlcNAc
# Method in brief: as §1
# [12] = biological target: Fuc(a1-3)[Gal(b1-4)]GlcNAc(b1-6)[Gal(b1-3)GlcNAc(b1-3)]Gal(b1-4)Glc
# Method in brief: as §1
# [13] = biological target: Fuc(a1-3)[GalNAc(b1-4)]GlcNAc6S
# Method in brief: as §1
# [14] = biological target: Gal(b1-3)[Fuc(a1-4)]GlcNAc(b1-2)Man
# Method in brief: as §1
# [15] = biological target: Gal(b1-3)[Neu5Ac(a2-6)]GalNAc
# Method in brief: as §1
# [16] = biological target: Gal(b1-3)[Neu5Ac(b2-6)]GalNAc
# Method in brief: as §1
# [17] = biological target: Gal(b1-4)GlcNAc(b1-2)Man(a1-3)[GlcNAc(b1-4)][Gal(b1-4)GlcNAc(b1-2)Man(a1-6)]Man(b1-4)GlcNAc(b1-4)GlcNAc
# Method in brief: as §1
# [18] = biological target: Gal(b1-4)GlcNAc(b1-2)[Gal(b1-4)GlcNAc(b1-6)]Man(a1-6)[Gal(b1-4)GlcNAc(b1-2)Man(a1-3)]Man(b1-4)GlcNAc(b1-4)[Fuc(a1-6)]GlcNAc
# Method in brief: as §1
# [19] = biological target: Gal(b1-4)GlcNAc(b1-3)Gal(b1-4)GlcNAc(b1-2)[Gal(b1-4)GlcNAc(b1-3)Gal(b1-4)GlcNAc(b1-6)]Man(a1-6)[Gal(b1-4)GlcNAc(b1-3)Gal(b1-4)GlcNAc(b1-2)Man(a1-3)]Man(b1-4)GlcNAc(b1-4)GlcNAc
# Method in brief: as §1
# [20] = biological target: Gal(b1-4)GlcNAc(b1-3)Gal(b1-4)GlcNAc(b1-3)Gal(b1-4)GlcNAc(b1-3)Gal(b1-4)GlcNAc(b1-3)Gal(b1-4)GlcNAc(b1-3)Gal(b1-4)GlcNAc(b1-2)Man(a1-3)[Gal(b1-4)GlcNAc(b1-3)Gal(b1-4)GlcNAc(b1-3)Gal(b1-4)GlcNAc(b1-3)Gal(b1-4)GlcNAc(b1-3)Gal(b1-4)GlcNAc(b1-3)Gal(b1-4)GlcNAc(b1-2)Man(a1-6)]Man(b1-4)GlcNAc(b1-4)GlcNAc
# Method in brief: as §1
# [21] = biological target: Gal(b1-4)GlcNAc(b1-3)Gal(b1-4)GlcNAc(b1-3)[Gal(b1-4)GlcNAc(b1-3)Gal(b1-4)GlcNAc(b1-6)]GalNAc
# Method in brief: as §1
# [22] = biological target: Gal(b1-4)GlcNAc(b1-3)Gal(b1-4)[Fuc(a1-3)]GlcNAc(b1-3)Gal(b1-4)[Fuc(a1-3)]GlcNAc
# Method in brief: as §1
# [23] = biological target: Gal(b1-4)GlcNAc(b1-3)[GlcNAc(b1-6)]Gal(b1-4)GlcNAc
# Method in brief: as §1
# Gal3S(b1-3)GalNAc = biological target: Gal3S(b1-3)GalNAc
# Method in brief: as §1
# [24] = biological target: Gal3S(b1-4)[Fuc(a1-3)]GlcNAc
# Method in brief: as §1
# GalNAc(b1-6)GalNAc = biological target: GalNAc(b1-6)GalNAc
# Method in brief: as §1
# [25] = biological target: GlcNAc(a1-4)Gal(b1-4)GalNAc
# Method in brief: as §1
# [26] = biological target: GlcNAc(a1-4)Gal(b1-4)GlcNAc(b1-3)Gal(b1-4)GlcNAc
# Method in brief: as §1
# [27] = biological target: GlcNAc(a1-4)Gal(b1-4)GlcNAc(b1-3)Gal(b1-4)GlcNAc(b1-3)Gal(b1-4)GlcNAc
# Method in brief: as §1
# [28] = biological target: GlcNAc(a1-4)Gal(b1-4)GlcNAc(b1-3)Gal(b1-4)[Fuc(a1-3)]GlcNAc(b1-3)Gal(b1-4)[Fuc(a1-3)]GlcNAc
# Method in brief: as §1
# [29] = biological target: GlcNAc(b1-2)[GlcNAc(b1-6)]Man(a1-6)[GlcNAc(b1-2)Man(a1-3)]Man(b1-4)GlcNAc(b1-4)GlcNAc
# Method in brief: as §1
# [30] = biological target: GlcNAc(b1-3)Gal(b1-4)GlcNAc(b1-2)Man(a1-3)[GlcNAc(b1-3)Gal(b1-4)GlcNAc(b1-2)Man(a1-6)]Man(b1-4)GlcNAc(b1-4)[Fuc(a1-6)]GlcNAc
# Method in brief: as §1
# [31] = biological target: GlcNAc(b1-3)Gal(b1-4)GlcNAc(b1-3)Gal(b1-4)GlcNAc(b1-2)Man(a1-3)[GlcNAc(b1-3)Gal(b1-4)GlcNAc(b1-3)Gal(b1-4)GlcNAc(b1-2)Man(a1-6)]Man(b1-4)GlcNAc(b1-4)[Fuc(a1-6)]GlcNAc
# Method in brief: as §1
# [32] = biological target: GlcNAc(b1-3)Gal(b1-4)GlcNAc(b1-3)Gal(b1-4)GlcNAc(b1-3)Gal(b1-4)GlcNAc(b1-3)Gal(b1-4)GlcNAc(b1-2)Man(a1-3)[GlcNAc(b1-3)Gal(b1-4)GlcNAc(b1-3)Gal(b1-4)GlcNAc(b1-3)Gal(b1-4)GlcNAc(b1-3)Gal(b1-4)GlcNAc(b1-2)Man(a1-6)]Man(b1-4)GlcNAc(b1-4)[Fuc(a1-6)]GlcNAc
# Method in brief: as §1
# [33] = biological target: GlcNAc(b1-3)Gal(b1-4)GlcNAc(b1-3)Gal(b1-4)GlcNAc(b1-3)GalNAc
# Method in brief: as §1
# GlcNAc(b1-4)GlcNAc = biological target: GlcNAc(b1-4)GlcNAc
# Method in brief: as §1
# [34] = biological target: Neu5Ac(a2-3)Gal(b1-3)GlcNAc(b1-2)Man
# Method in brief: as §1
# [35] = biological target: Neu5Ac(a2-3)Gal(b1-3)GlcNAc(b1-6)GalNAc
# Method in brief: as §1
# [36] = biological target: Neu5Ac(a2-3)Gal(b1-4)GlcNAc(b1-3)GalNAc
# Method in brief: as §1
# [37] = biological target: Neu5Ac(a2-3)Gal(b1-4)GlcNAc(b1-6)GalNAc
# Method in brief: as §1
# [38] = biological target: Neu5Ac(a2-3)Gal(b1-4)[Fuc(a1-3)]GlcNAc(b1-3)GalNAc
# Method in brief: as §1
# Neu5Ac(a2-3)GalNAc = biological target: Neu5Ac(a2-3)GalNAc
# Method in brief: as §1
# [39] = biological target: Neu5Ac(a2-6)Gal(b1-4)GlcNAc(b1-2)Man(a1-3)[Neu5Ac(a2-6)Gal(b1-4)GlcNAc(b1-2)Man(a1-6)]Man(b1-4)GlcNAc(b1-4)GlcNAc
# Method in brief: as §1
# [40] = biological target: Neu5Ac(a2-6)Gal(b1-4)GlcNAc(b1-3)[Neu5Ac(a2-6)Gal(b1-4)GlcNAc(b1-6)]GalNAc
# Method in brief: as §1
# [41] = biological target: Neu5Ac(a2-6)GalNAc(b1-4)GlcNAc6S
# Method in brief: as §1
# [42] = biological target: Neu5Ac(a2-8)Neu5Ac(a2-8)Neu5Ac
# Method in brief: as §1
# Neu5Ac(b2-6)GalNAc = biological target: Neu5Ac(b2-6)GalNAc
# Method in brief: as §1
# [43] = biological target: Neu5Gc(a2-3)Gal(b1-4)GlcNAc
# Method in brief: as §1
binder,measurement,setting,value
ClecSol-Fc (Cryptosporidium parvum) (protein) CPEGWISNGEKTRCFKLVTFDRPRTFSHGFKACNDLGGTEVETRRRNGSKETNEYPVTLASVYKLSDEEAIRRTLVEQGDIHKTANGCFVGLRKYAFFRYPPGWYWIDSGSPVSVRDSEINWTSSYNASWLLRFKFPFEKCGFFDIGGLGRRPCWLIDSELSCAVCGTVAYDSGGLNPNKYSELIKQTDEIISKEPKLDLPGYNNLNCTDAWENNLSVGLCQNVSNILDSAWSSYQSSLNFPSINFNWKEDSTNEGGDQVYHNSYLDLPRYKQKKTFYWDQDPGTIPALSDEMKLIGLSAQPTYHPLDRSSSGSFESDSTESGRANEERNDTLEEMIYKQSSDSIEDILVPVTKPIFSDYSSIGRNSGVEEVYSSNVSTISSKGVVFPNTTTSSDNDFTKNNPANSSKHTSTSTTTNTTTTTTRTTTTTTTTTTTTTTTTTTTTETTTTKKSTTATKNTTTT,glycan array binding signal (z-score),[1],0.031
same,glycan array binding signal (z-score),[2],-0.029
same,glycan array binding signal (z-score),[3],-0.161
same,glycan array binding signal (z-score),[4],-0.154
same,glycan array binding signal (z-score),[5],0.51
same,glycan array binding signal (z-score),[6],0.003
same,glycan array binding signal (z-score),[7],0.705
same,glycan array binding signal (z-score),[8],-0.242
same,glycan array binding signal (z-score),[9],-0.169
same,glycan array binding signal (z-score),[10],-0.281
same,glycan array binding signal (z-score),[11],0.593
same,glycan array binding signal (z-score),[12],0.068
same,glycan array binding signal (z-score),[13],-0.242
same,glycan array binding signal (z-score),[14],-0.208
same,glycan array binding signal (z-score),[15],-0.235
same,glycan array binding signal (z-score),[16],-0.149
same,glycan array binding signal (z-score),[17],-0.166
same,glycan array binding signal (z-score),[18],-0.266
same,glycan array binding signal (z-score),[19],0.543
same,glycan array binding signal (z-score),[20],-0.15
same,glycan array binding signal (z-score),[21],-0.114
same,glycan array binding signal (z-score),[22],-0.22
same,glycan array binding signal (z-score),[23],-0.01
same,glycan array binding signal (z-score),Gal3S(b1-3)GalNAc,-0.101
same,glycan array binding signal (z-score),[24],0.021
same,glycan array binding signal (z-score),GalNAc(b1-6)GalNAc,-0.238
same,glycan array binding signal (z-score),[25],18.7
same,glycan array binding signal (z-score),[26],2.11
same,glycan array binding signal (z-score),[27],1.61
same,glycan array binding signal (z-score),[28],0.617
same,glycan array binding signal (z-score),[29],-0.117
same,glycan array binding signal (z-score),[30],0.693
same,glycan array binding signal (z-score),[31],-0.079
same,glycan array binding signal (z-score),[32],0.18
same,glycan array binding signal (z-score),[33],0.074
same,glycan array binding signal (z-score),GlcNAc(b1-4)GlcNAc,5.31
same,glycan array binding signal (z-score),[34],-0.101
same,glycan array binding signal (z-score),[35],-0.123
same,glycan array binding signal (z-score),[36],-0.229
same,glycan array binding signal (z-score),[37],-0.11
same,glycan array binding signal (z-score),[38],-0.101
same,glycan array binding signal (z-score),Neu5Ac(a2-3)GalNAc,0.005
same,glycan array binding signal (z-score),[39],-0.172
same,glycan array binding signal (z-score),[40],-0.216
same,glycan array binding signal (z-score),[41],-0.03
same,glycan array binding signal (z-score),[42],0.518
same,glycan array binding signal (z-score),Neu5Ac(b2-6)GalNAc,-0.003
same,glycan array binding signal (z-score),[43],-0.119
